Hits are enriched below; roughly 2.1% of the tested compounds scored in any of these assays.
TDP-43 yeast inh: qHTS of TDP-43 Inhibitors; TDP-43 expressing yeast growth rescue, BacTiter-Glo, 24 h; Potency, µM (highest dose often 46.1 µM), for the others: at the top dose growth rescue (activation), actives largely listed as activators; 1.8% of 410,000 active; also: % of control where 0% means no effect; nearly all actives have a fitted effect of over 50% in size
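Galactose-induced TDP-43 yeast, OD600=0.02, compound pinned; 24 hr, 30 deg C; BacTiter-Glo luminescence for growth. Inhibitors of TDP-43 toxicity read as activators.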
Abeta rescue: qHTS for compounds that reverse cellular toxicity of Amyloid beta (A-beta) peptide in yeast: Primary Screen; yeast expressing A-beta42, growth rescue, OD600, 48 h; response scale: 0% DMSO, 100% iron-clioquinol control; Potency, µM (highest dose often 46.1 µM), usual class: activators; 0.063% of 410,000 active; also: nearly all actives have a fitted effect of over 55% in size
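Yeast A-beta toxicity model in growth medium with pinned compounds, 48 h at 30 C; growth read as absorbance at 600 nm. Normalized to FeCl3/clioquinol equimolar mix (positive) and DMSO (negative).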
aSyn rescue: qHTS of alpha-syn Inhibitors; 0.14% of 370,000 active; Potency, µM (series often up to 46.1 µM), for the others: top-dose growth rescue (activation), usual class: activators; Yeast expressing alpha-synuclein, growth rescue, BacTiter-Glo, 24 h; AID 652106, 2013; also: % of control where 0% means no effect; nearly all actives have a fitted effect of over 65% in size
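Rescue of yeast growth: cells expressing toxic alpha-synuclein, induced in galactose at OD600 0.02, incubated with compound 24 h at 30 C. ATP luminescence quantified growth; inhibitors of toxicity appear as activators.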
FUS suppressor: qHTS for Suppressors of FUS Proteinopathy: Primary screen using FUS-linked yeast assay. S. cerevisiae FUS-expressing, growth rescue, OD600, 24 h. Potency, µM (doses to about 76.6 µM), hits mostly activators. 0.24% of 390,000 active. AID 1347120, 2019;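 also: plate controls were DMSO vehicle for no effect and reference control for full effect; nearly all actives have a fitted effect of over 55% in size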
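Restored growth of FUS-toxic S. cerevisiae, read as 600 nm absorbance after 24 h at 30C in galactose medium (starting OD 0.005). Controls CP55940 and DMSO.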
Active calls of the source: *; i = inactive; ? = inconclusive; / = no result shown. Calls follow the shape of the dose curve; as a rule, active = well fitted curve in the direction sought with a large enough effect; inconclusive = small, poorly fitted or top-dose-only effect, or another doubt; inactive = no such curve, though single readings can be large; an effect the other way counts as inactive or inconclusive. Potency is read from the fitted curve at half-maximal effect.

SMILES | TDP-43 yeast inh | Abeta rescue | aSyn rescue | FUS suppressor
CC1Cc2ccccc2N1c1ncnc2nc[nH]c12 (stereo not given) | 20µM* | i | -10% | i
Cc1ccc(CNS(=O)(=O)c2ccc(C)s2)cc1 | ? | i | 4% | i
COC(=O)c1ccc2nc(-c3ccccc3)c(Cc3ccccc3OC)n2c1 | 35µM* | i | -6% | i
N/C(=N\OC(=O)/C=C/c1ccc(Br)cc1)c1ccccn1 | 18µM* | i | 1% | i
COc1cccc2c(=O)c3ccoc3n(C)c12 | 0% | i | 10% | i
Nc1nc[nH]c(=O)c1N | / | / | -3% | /
COc1ccc(-c2csc(NC(=O)C3=COCCO3)n2)cc1OC | 8% | i | -2% | i
CC(=O)Nc1nnc(-c2ccc3c(c2)CCCC3)o1 | 32µM* | i | -10% | i
CC(=O)N1CCc2nc3sc(C(=O)c4ccc(F)cc4)c(N)c3c(C(F)(F)F)c2C1 | 28µM* | i | / | i
CCc1cc(SC#N)cc(C)c1N | 18µM* | i | -2% | i
Nc1nc(SCc2ccc(Cl)cc2)ns1 | 16µM* | ? | -5% | i
O=S(=O)(Nc1ccc(C(O)(C(F)(F)F)C(F)(F)F)cc1)c1cccc2ccccc12 | 35µM* | i | -16% | i
Cc1ccc(OCCSc2nc(N)cc(N)n2)cc1 | -20% | i | -17% | i
Nc1ncnc2oc(-c3ccco3)c(-c3ccco3)c12 | -17% | i | 13µM* | i
COc1ccc(Br)cc1S(=O)(=O)NCCc1cccs1 | 20µM* | i | ? | i
CCCSc1nc2c(c(=O)n1CC)SC(C)C2 (stereo not given) | 22µM* | i | -10% | i
COc1ccc(-c2nc3n(c(=O)c2C#N)CCCS3)cc1 | 16µM* | ? | 5% | i
COc1ccc(Cl)cc1NC(=O)NCC1CCN(C(=O)OC(C)(C)C)CC1 | -12% | i | -11% | 32µM*
Cc1ccc(C)c(N2CCN(C(=O)c3ccc4nsnc4c3)CC2)c1 | 11µM* | i | 4% | i
O=C(NCCc1ccc(F)cc1)c1ccc2c(c1)ncn2C1CCCCC1 | / | / | / | i
CN(C)c1ccc(/C=C/c2ccnc3c([N+](=O)[O-])cccc23)cc1 | / | / | -3% | /
CCCCC(=O)NC(=S)NNC(=O)c1ccc(OC)cc1 | ? | ? | 6.3µM* | i
Cc1ccc(C(=O)OCn2ncc(Cl)c(Cl)c2=O)cc1 | 3.2µM* | i | -33% | i
COC(=O)[C@]12CCCCC=C1N(Cc1ccco1)C(=O)[C@H](CC(=O)N1CCC(c3ccccc3)CC1)C2 | 13µM* | i | 7% | i
Cc1[nH]nc(-c2ccc(O)cc2O)c1-c1ccc(Cl)cc1 | 20µM* | i | 1% | i
SMILES | TDP-43 yeast inh | Abeta rescue | aSyn rescue | FUS suppressor
CCc1ccccc1NC(=O)Cn1nc2c3cc(F)ccc3n(Cc3cccc(C)c3)cc-2c1=O | 15% | i | / | i
O=C(NCc1ccco1)c1ccc(-c2ccc(F)c(F)c2)c2ccoc12 | 20µM* | i | 1% | i
COc1cc(C(O)c2nc(-c3ccc(N(C)C)cc3)cs2)ccc1F (stereo not given) | 3% | i | 5% | i
CCOc1ccc(CC(=O)N2CCN=C2SCc2ccc([N+](=O)[O-])cc2)cc1 | ? | i | -3% | i
Cc1cccc(CN2CCN(CC(=O)Nc3c(C)cccc3C)S2(=O)=O)c1 | 6% | i | / | i
CC12CCC(C)(c3nc4ccccc4nc31)C2(C)C | 7% | i | -5% | i
O=C(c1ccc(C#Cc2ccccc2)cc1)N1CCC(O)CC1 | / | / | / | i
CCOC(=O)C1(C(=O)OCC)Cc2c([nH]c3ccccc23)[C@]2(N1)C(=O)N(C)c1ccc(Br)cc12 | / | / | / | i
N#Cc1c(-c2ccncc2)cc(-c2ccc(F)cc2)nc1N | 6% | 5.6µM* | 1% | i
Cc1cccc(C(=O)NC(=S)NCc2ccccc2)c1 | ? | ? | 0% | i
